Test results as given in PMC12136788.
Over roughly 24,000 sequences, “enrichment r” has its median near 0.99; the highest 2% begin near 3.7. The list comes from a sample in which the highest values are over-represented; it also holds similar and randomly drawn sequences.

B1: chr1:39494564:39494565:+_ENSG00000168653_ENST00000372967|hu_hu|motif|central (ssRNA)
RNA: GGGAGUUCUACAGUCCGACGAUCACCUGCACGUCUCAUCGUUUUCUGCCGAAGCAAACACUCUACGAAAUCAUCAUAUUCGGUCUUGCACUCUUUCUCUGCCCGAGUAUAACCGAUUCCAUGUGCACAUUCUAUCCAUUCUUUCAACAGAGGAUUGAGCAUCA
B2: 121693014_121693134_369_3pUTR_ENSMUSG00000060227_ENSMUST00000078752|mouse|control|control (ssRNA)
RNA: GGGAGUUCUACAGUCCGACGAUCUUCUCCAAGCGCCCGCGGGCCACCUCGGUGCGCUGGACCUGGCCCUGCAGCUCGGCCACCUCCUCCUGAAGCAGAACGUGGCGGGAGGAGAUGCUCCAGUAGUUGAAGGCAAGGACGACGCAACAGAGGAUUGAGCAUCA
B3: chr19:47610742:47610743:-_ENSMUSG00000042694_ENSMUST00000049369|mus_hu|FALSE|FALSE (ssRNA)
RNA: GGGAGUUCUACAGUCCGACGAUCUGGCACCUGGCGGGACUCCUUCAUGUCCAGGAUAUCCCUGAUGUAGAGUUUUGCAAAGGCUAGAAACACAGGAUCCAAACCCCACAAGAGGGAAGGGGUCUCCUCUUCACACCGGCUGGACAACAGAGGAUUGAGCAUCA
B4: chr16:94646735:94646736:+_ENSMUSG00000040785_ENSMUST00000117648|mus_mus|motif|central (ssRNA)
RNA: GGGAGUUCUACAGUCCGACGAUCUGUUUUUAACUUUUUCCAGCAGUUCAUAUGAAAUUCUACCUUACAGUAUUGGCAACAGCGGAUUCGUAUAAAACCCUUAAAGUCUGGAUCAGUUAAGUAAAUCUGAAUUUUAGAAUAUCCCAACAGAGGAUUGAGCAUCA
B5: chr6:145182920:145182921:-_ENSMUSG00000030265_ENSMUST00000032399|mus_hu|motif|central (ssRNA)
RNA: GGGAGUUCUACAGUCCGACGAUCCUCCUCUUGACCUGCUGUGUCGAGAAUAUCCAAGAGACAGGUUUCUCCAUCAAUUACGGCUUGCUUCCUGUAGGAAUCCUCUAUUGUUGGAUCAUAUUCGUCCACAAAAUGAUUCUGAAUCAACAGAGGAUUGAGCAUCA
B6: chr7:75932113:75932114:+_ENSG00000106211_ENST00000248553|hu_mus|FALSE|FALSE (ssRNA)
RNA: GGGAGUUCUACAGUCCGACGAUCCUGCGACCACUCAUCGGGCAACCGGGGCACCCCGAAAGCUUGAUCGAAGAGGCGGCUGUGUGCAGGGUACCAGUCCCGGAAUGGUUCCCAGCUCGGGCUCCGCAGCAGCGAGAAGGGCACCAACAGAGGAUUGAGCAUCA

Molecular target: T1, UNK ZnF1-3 (human, UniProt Q9C0B0 31-174)
T1 sequence: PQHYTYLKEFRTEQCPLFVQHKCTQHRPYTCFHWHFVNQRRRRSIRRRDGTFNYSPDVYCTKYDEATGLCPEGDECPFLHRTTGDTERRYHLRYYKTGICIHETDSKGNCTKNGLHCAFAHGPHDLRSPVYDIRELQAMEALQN
Assay: nsRBNS (natural sequence RNA bind-n-seq); RBNS binding buffer (assumed for nsRBNS): 25 mM Tris pH 7.5, 150 mM KCl, 3 mM MgCl2, 0.01% Triton X-100, 500 ug/ml BSA, 20 U/ml SUPERase-In, 4 C; UNK is unkempt and MSI1 is Musashi-1; names of the RNAs are library labels; protein concentration not given here; high values mean tight binding

| Binder | binding signal [enrichment R] |
| --- | --- |
| B1 | 0.521 |
| B2 | 0.777 |
| B3 | 0.707 |
| B4 | 1.03 |
| B5 | 0.665 |
| B6 | 1.04 |
